Assay results as given in the supplement of paper PMC10849652.
Of roughly 7,900 targets only a part is listed; those with a hit were picked by preference. About 0.6% of all pairs of compound and target were hits.

Experiments:
Experiment in all cases: log2 fold change, soluble protein after heating vs DMSO (PISA); higher = thermal stabilisation; K562 cells, 10 uM, 30 min; active = over 0.2 and 3.5 SD of the protein, either way, in both replicates (recomputed)
[1] = compound: C1=CC=C(C=C1)[C@H](COC2=CC3=C(C=C2)NC(=O)N3)NC(=O)C4=CC=CN(C4=O)CC5=CC(=C(C=C5)F)F
Procedure, shortened: (§1)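 For each measurement, 10 μM compound was applied for 30 min to K562 cells at 2×10^6 cells/mL. Aliquots were heated for 3 min across 48°C-58°C, pooled, and extracted in PBS with 0.5% NP-40 at 4°C; the supernatant after 21,000xg for 90 min was soluble protein. This was quantified by TMTpro 16plex LC-MS/MS with channel sums equalised, and thermal stability was reported relative to control samples from duplicates, on a log2 fold-change scale.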

[2] = compound: CC1=C(SC2=C1C(=N[C@H](C3=NN=C(N32)C)CC(=O)N)C4=CC=C(C=C4)Cl)C
Procedure, shortened: as §1

[3] = compound: CC1=C2C(=CC=C1)N=C(N(C2=O)C3=CC=CC=C3C)CN4C=NC5=C(N=CN=C54)N
Procedure, shortened: as §1

[4] = compound: Cc1sc2c(c1C)C(c1ccc(Cl)cc1)=N[C@@H](CC(=O)OC(C)(C)C)c1nnc(C)n1-2
Procedure, shortened: as §1

[5] = compound: c1ccc([C@@H]2C[C@H]2NC2CCNCC2)cc1
Procedure, shortened: as §1

Measured: log2 fold change

NOL7 (UniProt Q9UMY1)
inactive: [1] 0.168 | [2] -0.221 | [3] -0.265 | [4] 0.188 | [5] 0.057

NHLRC2 (UniProt Q8NBF2)
inactive: [1] -0.027 | [2] 0.038 | [3] 0.127 | [4] 0.009 | [5] 0.024

MOB3B (UniProt Q86TA1)
inactive: [1] 0 | [2] 0.029 | [3] 0.178 | [4] 0.041 | [5] -0.088

NCKAP1 isoform 2 (UniProt Q9Y2A7)
inactive: [1] -0.037 | [2] 0.035 | [3] 0.003 | [4] 0.007 | [5] -0.004

MRPS31 (UniProt Q92665)
inactive: [1] -0.042 | [2] 0.028 | [3] 0.021 | [4] 0.044 | [5] -0.031

MLST8 (UniProt Q9BVC4)
inactive: [1] -0.038 | [2] 0.062 | [3] 0.082 | [4] -0.05 | [5] -0.071

MPHOSPH10 (UniProt O00566)
inactive: [1] 0.023 | [2] -0.279 | [3] -0.206 | [4] 0.094 | [5] -0.024

MRPS5 (UniProt P82675)
inactive: [1] -0.017 | [2] 0.009 | [3] -0.03 | [4] 0.063 | [5] -0.077

NFX1 (UniProt Q12986)
inactive: [1] -0.011 | [2] -0.161 | [3] -0.068 | [4] 0.115 | [5] -0.163

NUMB (UniProt P49757)
inactive: [1] 0 | [2] 0.035 | [3] 0.046 | [4] 0.023 | [5] -0.009

MRPS33 (UniProt Q9Y291)
inactive: [1] 0.005 | [2] -0.057 | [3] -0.114 | [4] 0.098 | [5] -0.002

NDUFA6 (UniProt P56556)
Chain of UniProt P56556 (P56556 whole entry, looked up): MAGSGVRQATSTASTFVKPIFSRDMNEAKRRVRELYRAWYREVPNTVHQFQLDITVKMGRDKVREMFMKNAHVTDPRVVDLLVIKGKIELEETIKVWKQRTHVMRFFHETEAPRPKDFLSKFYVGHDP
inactive: [1] -0.017 | [2] 0.121 | [3] 0.104 | [4] -0.067 | [5] -0.039

MRPS17 (UniProt Q9Y2R5)
inactive: [1] -0.031 | [2] -0.044 | [3] -0.011 | [4] 0.06 | [5] -0.064

MRPS22 (UniProt P82650)
inactive: [1] -0.016 | [2] 0.05 | [3] -0.037 | [4] 0.087 | [5] -0.063

OSBPL8 (UniProt Q9BZF1)
inactive: [1] -0.051 | [2] -0.071 | [3] 0.007 | [4] -0.018 | [5] -0.002

MTHFD1, A0A384N5Y3
inactive: [1] -0.063 | [2] 0.138 | [3] -0.022 | [4] -0.002 | [5] -0.113

OPA1 isoform 2 (UniProt O60313)
inactive: [1] -0.054 | [2] 0.028 | [3] 0.021 | [4] -0.03 | [5] -0.037

ORC5 (UniProt O43913)
inactive: [1] -0.081 | [2] 0.02 | [3] 0.144 | [4] -0.016 | [5] -0.044

NDUFB10 (UniProt O96000)
inactive: [1] 0.048 | [2] 0.009 | [3] 0.06 | [4] -0.031 | [5] 0.002

MORC3 (UniProt Q14149)
inactive: [1] -0.043 | [2] 0.014 | [3] 0.132 | [4] 0.017 | [5] 0.062

NUP98 (UniProt P52948)
Chain of UniProt P52948 (P52948 whole entry, looked up): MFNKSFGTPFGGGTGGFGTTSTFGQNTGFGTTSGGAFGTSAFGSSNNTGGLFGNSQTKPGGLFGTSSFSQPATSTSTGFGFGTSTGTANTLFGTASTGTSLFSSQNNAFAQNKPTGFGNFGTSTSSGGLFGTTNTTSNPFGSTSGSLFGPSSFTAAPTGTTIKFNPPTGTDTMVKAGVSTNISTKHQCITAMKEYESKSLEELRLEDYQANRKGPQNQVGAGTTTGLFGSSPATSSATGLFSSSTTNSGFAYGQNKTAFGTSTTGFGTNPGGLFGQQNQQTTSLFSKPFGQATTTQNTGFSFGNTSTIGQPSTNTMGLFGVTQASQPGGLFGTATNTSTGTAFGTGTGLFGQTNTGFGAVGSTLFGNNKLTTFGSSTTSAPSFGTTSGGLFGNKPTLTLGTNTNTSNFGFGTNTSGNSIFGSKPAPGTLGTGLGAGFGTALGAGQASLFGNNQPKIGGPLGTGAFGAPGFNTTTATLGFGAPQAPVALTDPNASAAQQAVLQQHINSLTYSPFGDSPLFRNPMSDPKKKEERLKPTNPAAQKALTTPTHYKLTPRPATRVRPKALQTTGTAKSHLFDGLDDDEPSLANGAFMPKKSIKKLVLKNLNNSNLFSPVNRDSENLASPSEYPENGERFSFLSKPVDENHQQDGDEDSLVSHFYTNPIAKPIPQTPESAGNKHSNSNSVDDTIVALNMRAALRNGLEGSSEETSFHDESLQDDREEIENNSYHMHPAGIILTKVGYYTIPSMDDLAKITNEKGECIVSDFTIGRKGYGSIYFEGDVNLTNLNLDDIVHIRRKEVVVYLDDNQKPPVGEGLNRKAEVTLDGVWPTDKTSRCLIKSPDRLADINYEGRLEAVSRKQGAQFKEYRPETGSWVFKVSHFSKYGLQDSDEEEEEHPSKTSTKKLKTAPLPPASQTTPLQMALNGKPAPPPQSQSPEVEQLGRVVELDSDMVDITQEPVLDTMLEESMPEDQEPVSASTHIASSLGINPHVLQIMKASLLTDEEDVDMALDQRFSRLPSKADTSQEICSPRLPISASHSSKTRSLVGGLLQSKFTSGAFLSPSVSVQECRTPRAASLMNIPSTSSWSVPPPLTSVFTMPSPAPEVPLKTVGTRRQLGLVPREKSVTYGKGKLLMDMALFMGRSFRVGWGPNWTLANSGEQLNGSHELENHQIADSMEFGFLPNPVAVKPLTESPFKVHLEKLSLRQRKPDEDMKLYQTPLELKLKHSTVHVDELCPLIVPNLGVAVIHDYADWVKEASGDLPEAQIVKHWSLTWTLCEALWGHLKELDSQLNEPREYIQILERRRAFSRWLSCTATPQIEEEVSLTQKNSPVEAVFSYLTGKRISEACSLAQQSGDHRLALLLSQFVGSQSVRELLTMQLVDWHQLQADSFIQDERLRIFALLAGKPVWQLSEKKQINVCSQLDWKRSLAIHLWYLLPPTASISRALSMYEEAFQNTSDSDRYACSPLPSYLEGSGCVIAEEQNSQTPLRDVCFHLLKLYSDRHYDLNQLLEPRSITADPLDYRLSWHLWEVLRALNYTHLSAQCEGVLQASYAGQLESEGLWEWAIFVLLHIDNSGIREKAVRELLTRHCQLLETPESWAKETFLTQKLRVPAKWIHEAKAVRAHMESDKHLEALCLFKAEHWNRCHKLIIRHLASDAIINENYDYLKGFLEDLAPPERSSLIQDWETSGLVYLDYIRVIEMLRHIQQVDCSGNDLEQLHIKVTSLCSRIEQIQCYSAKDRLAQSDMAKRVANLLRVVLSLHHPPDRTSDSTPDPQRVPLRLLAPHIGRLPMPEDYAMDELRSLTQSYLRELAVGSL
inactive: [1] -0.041 | [2] 0.032 | [3] 0.071 | [4] -0.005 | [5] -0.011

NMD3 (UniProt Q96D46)
Chain of UniProt Q96D46 (Q96D46 whole entry, looked up): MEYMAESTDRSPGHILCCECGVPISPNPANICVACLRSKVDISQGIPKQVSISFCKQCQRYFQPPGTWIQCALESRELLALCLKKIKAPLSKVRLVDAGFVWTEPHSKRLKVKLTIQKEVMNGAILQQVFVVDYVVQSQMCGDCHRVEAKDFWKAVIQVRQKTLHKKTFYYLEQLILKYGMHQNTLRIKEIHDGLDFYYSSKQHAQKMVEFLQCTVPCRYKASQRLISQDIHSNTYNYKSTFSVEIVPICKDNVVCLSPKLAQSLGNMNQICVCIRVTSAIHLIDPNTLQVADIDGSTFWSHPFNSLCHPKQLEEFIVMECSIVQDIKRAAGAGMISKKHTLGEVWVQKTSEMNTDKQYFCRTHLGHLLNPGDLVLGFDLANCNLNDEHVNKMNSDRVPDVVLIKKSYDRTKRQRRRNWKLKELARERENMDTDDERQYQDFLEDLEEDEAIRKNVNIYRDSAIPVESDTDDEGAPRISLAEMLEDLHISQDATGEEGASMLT
inactive: [1] -0.046 | [2] 0.049 | [3] 0.01 | [4] -0.02 | [5] -0.11

NEU1 (UniProt Q99519)
inactive: [1] -0.116 | [2] 0.004 | [3] 0.047 | [4] -0.043 | [5] -0.025

NSMCE4A (UniProt Q9NXX6)
inactive: [1] 0.123 | [2] 0.03 | [3] -0.088 | [4] -0.037 | [5] -0.014

NCAPG (UniProt Q9BPX3)
Chain of UniProt Q9BPX3 (Q9BPX3 whole entry, looked up): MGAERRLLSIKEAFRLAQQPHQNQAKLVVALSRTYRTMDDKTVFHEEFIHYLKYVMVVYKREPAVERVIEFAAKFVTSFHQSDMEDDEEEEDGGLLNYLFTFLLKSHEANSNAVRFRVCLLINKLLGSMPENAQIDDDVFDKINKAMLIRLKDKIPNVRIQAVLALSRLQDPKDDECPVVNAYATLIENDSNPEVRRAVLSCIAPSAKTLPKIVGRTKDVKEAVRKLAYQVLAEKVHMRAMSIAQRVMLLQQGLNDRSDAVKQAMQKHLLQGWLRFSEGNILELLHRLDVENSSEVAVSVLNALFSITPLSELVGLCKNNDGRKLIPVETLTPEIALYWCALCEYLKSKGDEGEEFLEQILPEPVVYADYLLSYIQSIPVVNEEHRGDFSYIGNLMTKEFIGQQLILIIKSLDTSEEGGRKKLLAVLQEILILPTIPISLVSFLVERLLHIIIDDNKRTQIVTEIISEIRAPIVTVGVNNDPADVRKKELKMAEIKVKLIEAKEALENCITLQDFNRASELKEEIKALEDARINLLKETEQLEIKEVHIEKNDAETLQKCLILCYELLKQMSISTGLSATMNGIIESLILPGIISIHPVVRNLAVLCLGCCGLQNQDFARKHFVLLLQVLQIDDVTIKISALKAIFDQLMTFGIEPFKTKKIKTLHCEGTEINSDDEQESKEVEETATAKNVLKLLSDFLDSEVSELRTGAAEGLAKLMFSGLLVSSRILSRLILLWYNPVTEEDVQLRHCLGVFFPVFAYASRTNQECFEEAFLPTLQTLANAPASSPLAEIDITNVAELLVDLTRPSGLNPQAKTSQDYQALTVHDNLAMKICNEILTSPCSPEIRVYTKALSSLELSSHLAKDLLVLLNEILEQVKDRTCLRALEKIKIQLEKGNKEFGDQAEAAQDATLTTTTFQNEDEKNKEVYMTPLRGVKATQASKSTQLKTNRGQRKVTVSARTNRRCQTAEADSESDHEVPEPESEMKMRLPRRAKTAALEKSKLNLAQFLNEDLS
inactive: [1] -0.033 | [2] 0.019 | [3] 0.101 | [4] -0.002 | [5] -0.002

MT-ND4 (UniProt P03905)
inactive: [1] -0.124 | [2] -0.017 | [3] -0.045 | [4] -0.057 | [5] 0.036

MRPS16 (UniProt Q9Y3D3)
inactive: [1] -0.006 | [2] -0.033 | [3] -0.009 | [4] 0.014 | [5] -0.074

OXSM (UniProt Q9NWU1)
inactive: [1] 0.072 | [2] -0.007 | [3] 0.045 | [4] -0.007 | [5] 0.036

MRPS35 (UniProt P82673)
inactive: [1] -0.011 | [2] -0.03 | [3] -0.033 | [4] 0.143 | [5] -0.004

MMS19 isoform 8 (UniProt Q96T76)
inactive: [1] -0.034 | [2] -0.001 | [3] 0.133 | [4] 0.002 | [5] -0.003

NOSIP (UniProt Q9Y314)
inactive: [1] 0.056 | [2] 0.043 | [3] 0.179 | [4] -0.043 | [5] 0.016

NSUN2 (UniProt Q08J23)
inactive: [1] -0.019 | [2] 0.023 | [3] 0.003 | [4] 0 | [5] 0.003

NCBP2AS2 (UniProt Q69YL0)
inactive: [1] 0.02 | [2] 0.019 | [3] 0.048 | [4] -0.038 | [5] -0.003

OXSR1 (UniProt O95747)
inactive: [1] -0.039 | [2] 0.048 | [3] 0.096 | [4] -0.003 | [5] -0.03

NSMCE2 (UniProt Q96MF7)
Chain of UniProt Q96MF7 (Q96MF7 whole entry, looked up): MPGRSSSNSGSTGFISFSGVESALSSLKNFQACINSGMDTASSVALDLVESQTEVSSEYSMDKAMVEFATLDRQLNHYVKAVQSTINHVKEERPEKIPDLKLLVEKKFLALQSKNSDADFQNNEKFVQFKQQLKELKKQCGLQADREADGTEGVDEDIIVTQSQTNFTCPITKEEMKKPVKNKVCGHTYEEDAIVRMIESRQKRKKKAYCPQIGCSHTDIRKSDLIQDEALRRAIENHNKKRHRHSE
inactive: [1] 0.074 | [2] 0.031 | [3] 0.075 | [4] 0.004 | [5] -0.017

OSBP (UniProt P22059)
inactive: [1] 0.015 | [2] 0.084 | [3] 0.076 | [4] -0.002 | [5] 0.031

NME1 isoform 2 (UniProt P15531)
inactive: [1] 0.095 | [2] 0.142 | [3] 0.069 | [4] 0.033 | [5] -0.108

NELFA (UniProt Q9H3P2)
Chain of UniProt Q9H3P2 (Q9H3P2 whole entry, looked up): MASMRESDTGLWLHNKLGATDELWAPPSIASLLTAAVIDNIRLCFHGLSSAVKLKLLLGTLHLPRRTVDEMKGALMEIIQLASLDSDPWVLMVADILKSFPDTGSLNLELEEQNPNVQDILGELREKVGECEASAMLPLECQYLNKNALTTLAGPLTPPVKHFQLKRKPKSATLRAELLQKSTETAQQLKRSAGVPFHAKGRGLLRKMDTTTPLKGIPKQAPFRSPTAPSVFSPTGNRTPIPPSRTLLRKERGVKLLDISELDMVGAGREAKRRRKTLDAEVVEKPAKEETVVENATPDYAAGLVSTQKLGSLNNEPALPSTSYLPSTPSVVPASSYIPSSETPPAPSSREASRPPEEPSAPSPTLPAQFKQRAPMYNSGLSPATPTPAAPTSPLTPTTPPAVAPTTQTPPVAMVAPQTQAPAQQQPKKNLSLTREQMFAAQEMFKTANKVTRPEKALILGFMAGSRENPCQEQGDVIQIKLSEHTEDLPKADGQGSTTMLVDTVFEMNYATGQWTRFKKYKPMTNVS
inactive: [1] -0.016 | [2] 0.213 | [3] 0.056 | [4] -0.07 | [5] 0.035

NACC1 (UniProt Q96RE7)
inactive: [1] -0.029 | [2] 0.039 | [3] 0.092 | [4] -0.037 | [5] -0.015

OTUD6B (UniProt Q8N6M0)
Chain of UniProt Q8N6M0 (Q8N6M0 whole entry, looked up): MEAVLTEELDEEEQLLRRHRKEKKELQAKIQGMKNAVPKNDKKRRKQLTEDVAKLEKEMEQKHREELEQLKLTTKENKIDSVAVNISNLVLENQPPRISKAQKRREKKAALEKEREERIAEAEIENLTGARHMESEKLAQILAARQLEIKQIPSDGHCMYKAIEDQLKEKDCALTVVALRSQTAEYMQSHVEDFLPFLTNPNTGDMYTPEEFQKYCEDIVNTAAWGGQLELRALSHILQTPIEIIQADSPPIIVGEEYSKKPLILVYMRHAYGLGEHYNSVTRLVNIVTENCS
inactive: [1] -0.051 | [2] 0.022 | [3] 0.11 | [4] 0.03 | [5] -0.153

NCK1 (UniProt P16333)
inactive: [1] -0.077 | [2] 0.025 | [3] 0.168 | [4] 0.044 | [5] -0.085

MTOR (UniProt P42345)
inactive: [1] -0.044 | [2] 0.021 | [3] 0.092 | [4] -0.001 | [5] -0.028

OSTM1 (UniProt Q86WC4)
inactive: [1] 0.023 | [2] 0.036 | [3] 0.058 | [4] -0.091 | [5] -0.013

MND1 (UniProt Q9BWT6)
inactive: [1] 0.009 | [2] 0.012 | [3] 0.081 | [4] 0.088 | [5] 0.102

NA, A0A494C071
inactive: [1] -0.172 | [2] -0.016 | [3] 0.236 | [4] 0.07 | [5] 0.072

MRPS26 (UniProt Q9BYN8)
inactive: [1] -0.075 | [2] 0.061 | [3] -0.012 | [4] -0.009 | [5] 0.013

OGFOD2 (UniProt Q6N063)
Chain of UniProt Q6N063 (Q6N063 whole entry, looked up): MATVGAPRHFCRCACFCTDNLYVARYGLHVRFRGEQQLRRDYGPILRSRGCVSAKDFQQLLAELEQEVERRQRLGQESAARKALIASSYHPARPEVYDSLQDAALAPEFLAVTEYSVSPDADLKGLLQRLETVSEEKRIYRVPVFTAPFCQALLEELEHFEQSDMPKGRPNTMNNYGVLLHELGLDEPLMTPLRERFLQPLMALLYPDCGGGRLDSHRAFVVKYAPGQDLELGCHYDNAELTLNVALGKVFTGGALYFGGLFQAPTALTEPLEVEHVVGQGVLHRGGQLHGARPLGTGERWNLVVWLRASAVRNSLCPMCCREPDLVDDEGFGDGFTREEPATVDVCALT
inactive: [1] 0.124 | [2] 0.097 | [3] 0.024 | [4] 0.091 | [5] 0.053

NFATC2 (UniProt Q13469)
inactive: [1] -0.063 | [2] 0.097 | [3] 0.077 | [4] 0.023 | [5] 0.021

NDUFAF6 (UniProt Q330K2)
inactive: [1] -0.048 | [2] 0.003 | [3] -0.006 | [4] 0.063 | [5] 0.024

NAP1L1 (UniProt P55209)
inactive: [1] -0.072 | [2] 0.003 | [3] 0.17 | [4] 0.013 | [5] 0.009

NDUFA7 (UniProt O95182)
Chain of UniProt O95182 (O95182 whole entry, looked up): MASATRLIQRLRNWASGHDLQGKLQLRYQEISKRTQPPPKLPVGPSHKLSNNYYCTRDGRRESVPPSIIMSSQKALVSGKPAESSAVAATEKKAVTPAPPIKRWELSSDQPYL
inactive: [1] 0.007 | [2] 0.002 | [3] 0.007 | [4] 0.008 | [5] 0.034

MRPL50 (UniProt Q8N5N7)
inactive: [1] 0.11 | [2] 0.01 | [3] -0.079 | [4] -0.022 | [5] -0.05

MYH11 isoform 2 (UniProt P35749)
inactive: [1] 0.011 | [2] 0.024 | [3] -0.071 | [4] -0.026 | [5] -0.036
